Laboratory results: PubChem BioAssay
For part of these data: Potency and affinity values are given separately. Calls of active or inactive are those of the source.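 How the source made its calls, unless noted: active means fitted half-maximal concentration within 10 nM to 100 µM, steepness 0.5 to 2, significant signal drop, low assay interference; inactive means the rest.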

What was measured:
[1] = target: Cell division control protein 42 homolog (Homo sapiens) (UniProt P60953); assay: activated mutant Cdc42 GTP-binding inhibitors, dose response, biochemical, multiplex bead flow cytometry, Bodipy-FL-GTP (AID 1333;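 active means fitted half-maximal concentration within the tested dose range, moderate curve steepness, a statistically real signal drop, and little compound fluorescence or tag-binding interference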)
[2] = target: Cell division control protein 42 homolog (Homo sapiens) (UniProt P60953); assay: wildtype Cdc42 GTP-binding inhibitors, dose response, biochemical, multiplex bead flow cytometry, Bodipy-FL-GTP (AID 1334;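 active means fitted half-maximal concentration within the tested range, moderate curve steepness, significant signal drop, and little compound fluorescence or bead-linkage interference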); details: bead-based flow cytometry, Bodipy-FL-GTP binding to GST-Cdc42; at 100 µM (top of the series) unless noted
[3] = target: GTPase HRas (Homo sapiens) (UniProt P01112); assay: inhibitors of GTP binding to wildtype Ras, dose response, biochemical, multiplex bead flow cytometry (AID 1335); details: bead-based flow cytometry, Bodipy-GTP binding to GST-Ras; at 100 µM (top of the series) unless noted
[4] = system: Ras-related protein Rab-7a (dog), GTP binding; assay: Rab7 GTP binding inhibitors, potency, dose response, biochemical, wildtype, multiplex bead flow cytometry (AID 1336; call rule not given here)
[5] = target: Ras-related C3 botulinum toxin substrate 1 (Homo sapiens) (UniProt P63000); assay: wildtype Rac1 GTP binding inhibitors, dose response, biochemical, multiplex bead flow cytometry (AID 1340;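 active means dose curve with midpoint inside tested range, moderate steepness, plateau gap beyond fit error, low compound glow and bead-link interference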); details: GST-Rac1 beads, Bodipy-FL-GTP binding; at 100 µM (top of the series) unless noted
[6] = target: GTPase HRas (Homo sapiens) (UniProt P01112); assay: activated Ras mutant GTP binding inhibitors, dose response, biochemical, multiplex bead flow cytometry (AID 1341;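 active means dose-response curve with midpoint inside the tested range, moderate steepness, significant amplitude and little compound fluorescence or bead-attachment interference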;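 further: GST-tagged constitutively activated Ras mutant immobilized on beads and multiplexed with other GTPases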)

Chain of GTPase HRas (Homo sapiens) (P01112 whole entry, looked up): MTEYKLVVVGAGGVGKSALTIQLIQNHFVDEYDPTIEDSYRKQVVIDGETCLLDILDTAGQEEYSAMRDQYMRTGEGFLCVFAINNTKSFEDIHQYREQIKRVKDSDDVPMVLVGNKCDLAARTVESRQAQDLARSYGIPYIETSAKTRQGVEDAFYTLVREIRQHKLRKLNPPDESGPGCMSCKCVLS
Chain of Cell division control protein 42 homolog (Homo sapiens) (P60953 whole entry, looked up): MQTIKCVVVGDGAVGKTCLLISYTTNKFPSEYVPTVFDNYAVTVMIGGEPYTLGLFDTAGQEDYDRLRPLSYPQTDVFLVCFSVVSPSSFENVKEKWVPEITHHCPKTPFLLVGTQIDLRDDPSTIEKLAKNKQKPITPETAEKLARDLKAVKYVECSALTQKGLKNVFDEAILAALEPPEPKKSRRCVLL

Structure (SMILES) | outcome [1] | fluorescence, percent of control (lower = inhibition) [2] [%] | GTP binding, percent of control [3] [%] | outcome [4] | GTP binding signal, raw median fluorescence (lower = inhibition) (MCF (arbitrary fluorescence units)) [5] | outcome [6]
O=C(Nc1cccc(Cl)c1)Nc1ccnc(-c2cccnc2)n1 | inactive | 33.8 | 72.8 | inactive | 155 | inactive
N#CC(C#N)=C1C=CC=CN1/C(=C\c1ccccc1Cl)C(=O)c1ccccc1 | inactive | 26.2 | 76.3 | inactive | 226 | inactive
C=CCn1c(SCC(=O)Nc2ccc3c(c2)OCO3)nnc1-c1cc(Br)ccc1O | inactive | 66.9 | 84.9 | inactive | 108 | inactive
O=C(Nc1nc(-c2ccc(S(=O)(=O)N3CCCC3)cc2)cs1)c1cccs1 | inactive | 83.9 | 135 | inactive | 164 | inactive
O=C(CSc1ccc2nnc(-c3ccccn3)n2n1)Nc1nccs1 | inactive | 28.8 | 61.7 | inactive | 124 | inactive
C/C(=N\NC(=O)c1ccc(Cl)c(S(=O)(=O)Nc2ccccc2Cl)c1)c1ccncc1 | inactive | 38.1 | 54 | inactive | 92 | inactive
COc1ccc(Nc2ccccc2C(=O)O)cc1 | inactive | 45.2 | 92.5 | inactive | 262 | inactive
Cc1ccccc1COc1cccc(C)c1C(=O)O | inactive | 58 | 200 | inactive | 56.1 | inactive
CCOC(=O)c1cc(C(=O)OCC)c(=O)[nH]c1N1CCCC1 | inactive | 31.6 | 72.4 | inactive | 262 | inactive
CCc1c(C)nc2c(C#N)c[nH]n2c1=O | inactive | 39 | 54.3 | inactive | 114 | inactive
CC(C)CCNC(=O)Cc1ccc(Nc2nc(=S)[nH]c3ccccc23)cc1 | inactive | 32.2 | 71.5 | inactive | 169 | inactive
COc1cc(/C=C2/C(C)=C(C#N)c3nc(N)c(C#N)c(C)c32)ccc1OCC(=O)O | inactive | 25.9 | 62 | inactive | 161 | inactive
CCCc1nc2oc3c(=O)[nH]cnc3c2c2c1CCCC2 | inactive | 35.5 | 79.1 | inactive | 193 | inactive
CCNC(=S)N=Nc1c(O)[nH]c2ccc([N+](=O)[O-])cc12 | inactive | 32.4 | 72.3 | inactive | 141 | inactive
COc1ccc(OCc2nc3c4cc(OC)c(OC)cc4nc(=S)n3[nH]2)cc1 | inactive | 31.9 | 75.5 | inactive | 186 | inactive
O=C(O)c1ccccc1NCc1ccc2c(c1)OCO2 | inactive | 69.6 | 89.5 | inactive | 54 | inactive
Nc1c(C(=O)C2CC2)sc2nc(-c3cccs3)cc(C(F)(F)F)c12 | inactive | 495 | 441 | inactive | 468 | inactive
Cc1cc(C)n2nc(C(=O)Nc3cccc(S(=O)(=O)N4CCCC4)c3)nc2n1 | inactive | 33.5 | 78.7 | inactive | 227 | inactive
O=C(O)Cn1cc(C(=O)C2CCCCC2)c2ccccc21 | inactive | 59.5 | 88.6 | inactive | 32 | inactive
N#C/C(=C/c1ccc(-c2ccccc2)o1)c1nc(-c2cccs2)cs1 | inactive | 96.4 | 107 | inactive | 228 | inactive

Structure (SMILES) | outcome [1] | fluorescence, percent of control (lower = inhibition) [2] [%] | GTP binding, percent of control [3] [%] | outcome [4] | GTP binding signal, raw median fluorescence (lower = inhibition) (MCF (arbitrary fluorescence units)) [5] | outcome [6]
Cc1cc2nc3c(=O)[nH]c(=O)[nH]c3nc2c([N+](=O)[O-])c1N | inactive | 35 | 75.6 | inactive | 192 | inactive
COc1cc2c(C)nc3c(c(C)nn3-c3ccccc3)c2cc1OC | inactive | 32.3 | 71.7 | inactive | 167 | inactive
Cc1cc2nc(/C(C#N)=C/c3ccncc3)[nH]c2cc1C | inactive | 30.6 | 76.7 | inactive | 245 | inactive
O=C(O)c1ccc(/C=N/NC(=O)c2cc(-c3ccc4c5c(cccc35)CC4)n[nH]2)cc1 | inactive | 28.2 | 71.2 | inactive | 151 | inactive
O=C(O)CC/C(=C\c1ccc(N2CCCC2)c([N+](=O)[O-])c1)c1nc2ccccc2s1 | inactive | 34.4 | 81.8 | inactive | 244 | inactive
O=C1OC(c2ccc(F)cc2)=C/C1=C\c1ccc([N+](=O)[O-])o1 | inactive | 49.1 | 91.4 | inactive | 283 | inactive
COc1cccc2c(SCC(=O)N/N=C/c3ccc(O)c(O)c3)cc(C)nc12 | inactive | 27.5 | 60.2 | inactive | 119 | inactive
COc1ccc(N(CC(=O)Nc2cccc(C)c2C)S(=O)(=O)c2c(C)n[nH]c2C)cc1 | inactive | 33.4 | 74.3 | inactive | 170 | inactive
CC(=O)Nc1ccc(/C=N/NC(=O)CCN2CCN(c3ccccc3)CC2)cc1 | inactive | 33.8 | 74.7 | inactive | 140 | inactive
COc1ccc(-c2cc(-c3ccc(O)cc3)nc(N)c2C#N)cc1OC | inactive | 32.2 | 77.1 | inactive | 184 | inactive
Cc1ccc(Nc2n[nH]c(C)c2[N+](=O)[O-])c(C)c1 | inactive | 52.6 | 65.8 | inactive | 194 | inactive
COC(=O)C1=C(C)NC(=O)/C1=C\c1cc(C)n(-c2c(C)cccc2C)c1C | inactive | 37 | 84.9 | inactive | 308 | inactive
Nc1[nH]nc2ncc3cc4ccccc4nc3c12 | inactive | 34.1 | 71.9 | inactive | 153 | inactive
Cc1ccc(OCCn2cnc3cc([N+](=O)[O-])ccc3c2=O)cc1 | inactive | 38.1 | 85.1 | inactive | 190 | inactive
CC(=O)NC1CC2CCCC(C1)N2C(=O)Nc1ccc(Cl)c(C(F)(F)F)c1 (stereo not given) | inactive | 91.1 | 146 | inactive | 174 | inactive
CC(C)c1ccc(C(=O)NC2=NCCS2)cc1 | inactive | 50.5 | 62.6 | inactive | 204 | inactive
CC(=O)c1ccc(N2CCN(C(=O)c3ccc4c(=O)n(-c5ccccc5)c(=O)[nH]c4c3)CC2)cc1 | inactive | 35.7 | 84.8 | inactive | 304 | inactive
COc1cc(Cl)c(C)cc1NCc1sc(C(=O)O)cc1C | inactive | 58.6 | 82 | inactive | 29.9 | inactive
CC1(C)CC2CC(C)(CN2C(=O)c2cccs2)C1 (stereo not given) | inactive | 43.3 | 59.5 | inactive | 184 | inactive
COc1ccc(CCn2c(C(C)C)nc3c(c(=O)c4ccccc4n3C)c2=O)cc1 | inactive | 34.5 | 82.6 | inactive | 241 | inactive

Structure (SMILES) | outcome [1] | fluorescence, percent of control (lower = inhibition) [2] [%] | GTP binding, percent of control [3] [%] | outcome [4] | GTP binding signal, raw median fluorescence (lower = inhibition) (MCF (arbitrary fluorescence units)) [5] | outcome [6]
O=C(CNC(=O)Cc1ccccc1)N=Nc1c(O)n(Cc2ccc3c(c2)OCO3)c2ccccc12 | inactive | 36.1 | 48.5 | inactive | 112 | inactive
Cc1nonc1OCCNc1ccc([N+](=O)[O-])cc1[N+](=O)[O-] | inactive | 50.3 | 63.5 | inactive | 209 | inactive
Cn1c(SCCOc2ccccc2F)nc2ccccc2c1=O | inactive | 29.1 | 71.9 | inactive | 158 | inactive
O=C(O)COc1ccccc1/C=N/NC(=O)c1cccc(S(=O)(=O)Nc2cccc(Cl)c2)c1 | inactive | 36.3 | 79.8 | inactive | 124 | inactive
O=[N+]([O-])c1ccccc1/C=C/C=N/n1c(-c2ccco2)n[nH]c1=S | inactive | 28.1 | 72.9 | inactive | 221 | inactive
Cn1c(SCC(=O)Nc2cccc(Br)c2)nnc1-c1cc2ccccc2o1 | inactive | 101 | 189 | inactive | 180 | inactive
COc1ccc(CC2(CO)CCN(S(=O)(=O)c3sccc3C)CC2)cc1 | inactive | 35.4 | 82.2 | inactive | 273 | inactive
Cc1ccc(-c2nnc3c4ccccc4c(C)nn23)cc1S(=O)(=O)N1CCN(CCO)CC1 | inactive | 38.3 | 86.6 | inactive | 238 | inactive
COC(=O)c1ccccc1NC(=O)CSCC(=O)Nc1ccccc1OC | inactive | 37.9 | 81.9 | inactive | 230 | inactive
Cc1cc2ccccn2c1C(=O)c1cc([N+](=O)[O-])cc([N+](=O)[O-])c1 | inactive | 37.4 | 85.6 | inactive | 270 | inactive
CCOC(=O)CNC(=O)c1cccnc1SCCc1ccccc1 | inactive | 46.7 | 125 | inactive | 65 | inactive
Cc1nc2ncccn2c1-c1csc(Nc2ccccc2)n1 | inactive | 26.5 | 40.8 | inactive | 105 | inactive
CCCCNC(=O)c1cc([N+](=O)[O-])[nH]n1 | inactive | 56.1 | 74.5 | inactive | 282 | inactive
Cc1ccc(C)c(N2CCN(C(=O)CN(C)S(=O)(=O)c3ccc4c(c3)CCC(=O)N4)CC2)c1 | inactive | 41.8 | 65.9 | inactive | 156 | inactive
Cc1nc(N/N=C/c2ccc(O)cc2)c2cnn(-c3ccccc3)c2n1 | inactive | 30.2 | 73.5 | inactive | 191 | inactive
Cn1c(=O)c2c(nc(N/N=C/c3ccco3)n2C)n(C)c1=O | inactive | 31.1 | 69.2 | inactive | 165 | inactive
CCCN1C(=O)/C(=C\C=C2\N(CC)c3ccccc3C2(C)C)SC1=S | inactive | 104 | 140 | inactive | 307 | inactive
Cc1cc([N+](=O)[O-])ccc1N=Nc1c(N)[nH]n(-c2ccccc2)c1=O | inactive | 38.4 | 85 | inactive | 225 | inactive
COc1ccccc1Oc1ccccc1C(=O)O | inactive | 100 | 239 | inactive | 271 | inactive
CCOC(=O)c1c(NC(=O)/C=C/c2ccc3c(c2)OCO3)sc(C)c1CC | inactive | 30.9 | 75.9 | inactive | 256 | inactive
